# Results reported in PubChem BioAssay.
# Target: Calmodulin-1 (Homo sapiens) (UniProt P0DP23)
# Experiment: small molecules binding Ca-loaded calmodulin-1 – biochemical, small-molecule microarray, Cy5-labelled CALM1, plus calcium, artefact control for SMM control-protein annotation, profiling panel (AID 1112);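 also: score merges spot fluorescence with signal to noise from triplicate slides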
# Conditions: Cy5-CALM1 binding fluorescence, higher = more signal
row,SMILES,composite z-score
1,CCC[C@@H]1C=C(C(=O)OCC)[C@H](c2ccccc2)N1S(=O)(=O)c1ccc(C)cc1,0.409
2,COCCOC(=O)N1C(=O)[C@@]2(c3cc(C#CCC(C(=O)OC)C(=O)OC)ccc31)[C@H](c1ccc(OCCO)cc1)N1[C@H](c3ccccc3)[C@H](c3ccccc3)OC(=O)[C@H]1[C@@H]2C(=O)N1CCCCCCC1,1.53
3,CCOC(=O)C[C@H]1[C@H](OC(=O)c2ccc(-c3ccccc3)cc2)[C@@H](NC(=O)CC(C)C)c2cc(OCCCO)ccc2N1C(=O)Cc1ccc(OC)cc1,0.335
4,COCCOC(=O)N1C(=O)[C@@]2(c3cc(C#CCC(C(=O)OC)C(=O)OC)ccc31)[C@H](C(N)=O)[C@H]1C(=O)O[C@H](c3ccccc3)[C@H](c3ccccc3)N1[C@@H]2c1ccc(OCCO)cc1,-0.27
5,C=CCC(OC(C)=O)[C@@H]1[C@@H](N(Cc2ccc(-c3cccc(C(F)(F)F)c3)o2)C(=O)c2cccc3ccccc23)c2cc(OCCCO)ccc2N1C(=O)c1ccc2ccccc2c1 (some centres undefined),0.17
6,COC(=O)[C@@]1(Cc2ccccc2)[C@H]2c3cc(C(=O)N4CCCC4)n(Cc4ccc(C(F)(F)F)nc4)c3C[C@H]2CN1C(=O)c1ccccc1,0.836
7,C=CC[C@@]1(C(=O)O)N=C(c2ccc(OCCCO)cc2)O[C@@H]1c1ccccc1CN=[N+]=[N-],0.608
8,COc1ccc([Si](C)(C)[C@H]2[C@H](CCn3cc([C@H](O)c4ccccc4)nn3)O[C@@]3(C(=O)N(C)c4c(Br)cc(C)cc43)[C@@H]2C)cc1,-0.0094
9,CC1(C)OC[C@@]23C=C(Br)[C@@H](C[C@H]12)[C@@]1(CO1)C3=O,-0.866

# Tested on: not listed separately
# Experiment: probe aWnt5a binding to arrayed compounds – biochemical, biotinylated probe, 635/667 nm fluorescence, primary screen (AID 1113);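 also: score merges 667 nm fluorescence intensity with signal-to-noise per printed feature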
# Conditions: small-molecule microarray, higher = more signal
row,SMILES,composite z-score
1,CCN(CC)c1ccc(N2CC=CC34O[C@@H]5C=CCOC(=O)[C@@H]5[C@H]3C(=O)N(CCO)[C@@H]4C2=O)cc1 (some centres undefined),-0.25
2,CCOC(=O)C1=CC[C@@H](c2ccccc2)N(S(=O)(=O)C[Si](C)(C)C)[C@H]1c1ccccc1,0.105
3,CN(C)CCCC[C@@H]1NC(=O)[C@@H]2C[C@H](C(=O)NCc3ccc(F)cc3)[C@H](c3ccc(O)cc3)N2C1=O,-0.204
4,C=CCOC(=O)[C@H]1[C@@H]2C(=O)O[C@@H](c3ccccc3)[C@@H](c3ccccc3)N2[C@@H](c2ccc(OCCOC(=O)[C@@H]3C[C@@H]4C(=O)N[C@@H](CC(C)C)C(=O)N4[C@@H]3c3ccc(O)cc3)cc2)[C@]12C(=O)Nc1ccc(I)cc12,0.0095
5,COCCCNC(=O)[C@@H]1c2ccccc2C(=O)N(C2CCCCC2)[C@H]1c1ccc(CO)cc1,-0.124
6,CN(C)CCCC[C@@H]1NC(=O)[C@H]2C[C@@H](C(=O)NCc3ccc(F)cc3)[C@@H](c3ccc(O)cc3)N2C1=O,-0.0748
7,COc1ccc(C#Cc2ccc3c(c2)[C@]2(C(=O)N3)[C@H](C(=O)Nc3nc4ccccc4s3)[C@H]3C(=O)O[C@H](c4ccccc4)[C@H](c4ccccc4)N3[C@@H]2c2ccc(OCCO)cc2)cc1,0.0377
8,C=CCC(OC(C)=O)[C@@H]1[C@@H](N(Cc2ccc(-c3cccc(C(F)(F)F)c3)o2)C(=O)c2cccc3ccccc23)c2cc(OCCCO)ccc2N1C(=O)c1ccc2ccccc2n1 (some centres undefined),-0.0459
9,C[N+](C)(C)CCCC[C@@H]1NC(=O)[C@H]2C[C@@H](C(=O)NCCCCCNC(=O)CS)[C@@H](c3ccc(O)cc3)N2C1=O,0.0101
10,C=CCC(OC(C)=O)[C@@H]1[C@@H](N(Cc2cccc3ccccc23)C(=O)c2cccc3ccccc23)c2cc(OCCCO)ccc2N1C(=O)Cc1ccc2ccccc2c1 (some centres undefined),-0.0685
11,COc1ccc(C(O)C2C=CC3C(=O)N(C)C(=O)C3N2Nc2ccc([N+](=O)[O-])cc2[N+](=O)[O-])cc1OCc1ccccc1 (centres undefined),0.112
12,COCCOC(=O)N1C(=O)[C@@]2(c3cc(C#CCC(C(=O)OC)C(=O)OC)ccc31)[C@H](C(=O)N1CCc3cc(OC)c(OC)cc3C1)[C@H]1C(=O)O[C@H](c3ccccc3)[C@H](c3ccccc3)N1[C@@H]2c1ccc(O)cc1,0.0718
13,C=CCNC(=O)[C@@H]1[C@H]2C(=O)O[C@H](c3ccccc3)[C@H](c3ccccc3)N2[C@H](c2ccc(O)cc2)[C@@]12C(=O)Nc1ccc(C#CC3(O)CCCCCC3)cc12,-0.127
14,COCCOC(=O)N1C(=O)[C@@]2(c3ccccc31)[C@H](C(=O)N1CCCCCCC1)[C@H]1C(=O)O[C@H](c3ccccc3)[C@H](c3ccccc3)N1[C@@H]2c1ccc(O)cc1,1.39
15,N#Cc1ccc(C(O)C2C=CC3C(=O)NC(=O)C3N2Nc2ccccn2)cc1 (centres undefined),-0.178
16,CC(C)C[C@H]1NC(=O)[C@@]23C(=O)N[C@@H](Cc4ccccc4)C2[C@H](C)[C@@]2(C)O[C@H]2C3/C=C/C/C=C\CNC(=O)[C@@H]2CCCN2C1=O (some centres undefined),-0.0704
17,CCCC[C@@H]1C[C@H]1[C@@H](NC(=O)Cc1ccccc1)c1ccc(Cl)cc1,0.225
18,NC(=O)N1C(=O)C2C(C1=O)C1C=C(CCCO)C2C(c2ccc(CN3CCCC3)cc2)N1Cc1cccc(OC(F)(F)F)c1 (centres undefined),-0.104

row,SMILES,composite z-score
1,CCOC(=O)C[C@H]1[C@H](OC(=O)c2ccc(C(=O)c3ccccc3)cc2)[C@@H](NC(=O)c2ccc3ccccc3c2)c2cc(OCCCO)ccc2N1C(=O)c1ccc2ccccc2n1,-0.168
2,O=C1NC(=O)C2C1C=CC(C(O)c1ccc(F)cc1)N2Nc1ccccn1 (centres undefined),-0.124
3,COc1ccc([Si](C)(C)[C@H]2[C@H](CC(=O)N3Cc4ccccc4C[C@H]3CO)O[C@@]3(C(=O)N(Cc4cccc(N5C(=O)c6cccc7cccc5c67)c4)c4ccccc43)[C@@H]2C)cc1,-0.0316
4,COC(=O)[C@@]1(Cc2ccccc2)[C@@H]2[C@@H](CC(=O)[C@H]2CC(=O)C(=O)N(C)C)CN1C(=O)c1ccccc1,0.0078
5,COC(=O)[C@]1(CO)N=C(c2ccc(OCCCO)cc2)O[C@@H]1c1ccccc1CN=[N+]=[N-],-0.145
6,CC(C)CNC(=O)[C@@H]1c2ccccc2C(=O)N(C(C)C)[C@H]1c1ccc(CO)cc1,-0.24
7,Cc1c(NC(=O)/C(C#N)=C/c2ccc(Cl)cc2)c(=O)n(-c2ccccc2)n1C,-0.0869
8,O=C1c2ccccc2[C@](Cc2ccccc2I)(C(=O)O)[C@H](c2ccc(CO)cc2)N1Cc1ccccc1,-0.0846
9,CCC[C@@H]1C=C(C(=O)OCC)[C@H](c2ccccc2)N1S(=O)(=O)c1ccc(C)cc1,0.145
10,COCCOC(=O)N1C(=O)[C@@]2(c3cc(C#CCC(C(=O)OC)C(=O)OC)ccc31)[C@H](c1ccc(OCCO)cc1)N1[C@H](c3ccccc3)[C@H](c3ccccc3)OC(=O)[C@H]1[C@@H]2C(=O)N1CCCCCCC1,0.816
11,CCOC(=O)C[C@H]1[C@H](OC(=O)c2ccc(-c3ccccc3)cc2)[C@@H](NC(=O)CC(C)C)c2cc(OCCCO)ccc2N1C(=O)Cc1ccc(OC)cc1,-0.0523
12,COCCOC(=O)N1C(=O)[C@@]2(c3cc(C#CCC(C(=O)OC)C(=O)OC)ccc31)[C@H](C(N)=O)[C@H]1C(=O)O[C@H](c3ccccc3)[C@H](c3ccccc3)N1[C@@H]2c1ccc(OCCO)cc1,-0.0161
13,C=CCC(OC(C)=O)[C@@H]1[C@@H](N(Cc2ccc(-c3cccc(C(F)(F)F)c3)o2)C(=O)c2cccc3ccccc23)c2cc(OCCCO)ccc2N1C(=O)c1ccc2ccccc2c1 (some centres undefined),-0.108
14,COC(=O)[C@@]1(Cc2ccccc2)[C@H]2c3cc(C(=O)N4CCCC4)n(Cc4ccc(C(F)(F)F)nc4)c3C[C@H]2CN1C(=O)c1ccccc1,0.288
15,C=CC[C@@]1(C(=O)O)N=C(c2ccc(OCCCO)cc2)O[C@@H]1c1ccccc1CN=[N+]=[N-],0.115
16,COc1ccc([Si](C)(C)[C@H]2[C@H](CCn3cc([C@H](O)c4ccccc4)nn3)O[C@@]3(C(=O)N(C)c4c(Br)cc(C)cc43)[C@@H]2C)cc1,-0.124
17,CC1(C)OC[C@@]23C=C(Br)[C@@H](C[C@H]12)[C@@]1(CO1)C3=O,0.0937
